These results are taken from PubChem BioAssay (NCI).

Each structure is given as a SMILES string. The panel holds about 83,000 compounds, 20% with a hit somewhere; the sample as a whole holds those more often.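 Method: cells in 96-well plates; compound added at one concentration; 48 h incubation; percent growth measured; values under 10 scored active.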 Calls of active or inactive are those of the source.

The test system of one test is HCT-116 colon. As to the kind of experiment: NCI-60 one-dose screen, 48 h (100 = growth as untreated, 0 = no growth, -100 = all killed). The following applies: 10 µM unless noted.
In the case of `CC(C)OCC1CO1` (stereo not drawn), the growth is 100% (inactive).
On the same count and under the same terms, the same measure for `COc1ccc(-c2nnc(SCC(=O)Nc3ccc(C(=O)/C=C/c4cc(OC)c(OC)c(OC)c4)cc3)n2-c2ccccc2)cc1OC`: -84.5% [100 µM] (active).
Same read-out and setting: in the case of `[N-]=[N+]=Nc1ncc(-c2ccc(C(F)(F)F)cc2)c(NC2CCCCCC2)n1` it was 16% [100 µM] (inactive); in that of `CC(C)(C)c1cc(C[P+](c2ccc(Cl)cc2)(c2ccc(Cl)cc2)c2ccc(Cl)cc2)cc(C(C)(C)C)c1O`, 40.7% (inactive); in that of `O=C(OCC1CC2(Cl)C(Cl)=C(Cl)C1(Cl)C2(Cl)Cl)C1C(C(=O)OCC2CC3(Cl)C(Cl)=C(Cl)C2(Cl)C3(Cl)Cl)C2(Cl)C(Cl)=C(Cl)C1(Cl)C2(Cl)Cl` (stereo not drawn), 101% (inactive).
On to `O=S(=O)(Cc1cccc2c(CS(=O)(=O)c3ccc(Cl)cc3)cccc12)c1ccc(Cl)cc1`, for which the growth is 95.5% (inactive).
The same measure, in the same setting: the same measure for `O=C(/C=C1\C(=O)N(Cc2ccccc2)c2ccccc21)c1ccc(OCCN2CCCCC2)cc1`: -3.84% (active).
Still for that read-out and setting: the same measure for `CC(C)(C)C(=O)CCCCCCCC/C=C/CCCC(O)c1ccco1` (stereo not drawn): 109% (inactive); for `CC(=O)CCS(=O)c1ccccc1` (stereo not drawn): 102% (inactive); for `O=P(OCCCl)(OCCCl)C(O)c1ccccc1Cl` (stereo not drawn): 107% (inactive).
The same measure, in the same setting: in the case of `CC1(C)C(O)NC(Cl)=C(C#N)C1(C#N)C#N` (stereo not drawn) it was 101% (inactive); in that of `COc1ccc(C(O)(c2ccccc2)C(C(=O)O)c2ccccc2)cc1` (stereo not drawn), 97.2% (inactive); in that of `O=C(O)CC1Cc2ccccc2C1C(=O)O` (stereo not drawn), 93.5% (inactive).
`O=c1[nH]c(=S)[nH]c(O)c1/C=C1\C=Nc2ccccc21`: the growth is 39.5% (inactive).
In the case of `O=C1NCCN1/N=C/c1c(Cl)nc2n1CCS2`, the growth is 93.5% (inactive).
Still for that read-out and setting: the same measure for `CCCC(=O)Nc1ccccc1C(=O)O`: 103% (inactive).
On to `CC(C)OC(=O)Nn1cnc2ccccc21`, for which the growth was 87.4% (inactive).
On the same count and under the same terms, the same measure for `O=C(NC1CCN(Cc2ccccc2)CC1)c1cc(-c2cccnc2)nc2ccc(Cl)cc12`: 57.6% (inactive).
Take `O=S(=O)(O)c1ccc2c(c1)Sc1cc(S(=O)(=O)O)ccc1O2`: the growth is 106% (inactive).
The same measure, in the same setting: in the case of `CCCCCc1ccnc(CC(=O)c2ccc(OC)cc2)c1` it was 78.2% (inactive).
On the same count and under the same terms, the same measure for `COc1ccc(-c2nc(SCC(C)C)nc(Nc3ccc([N+](=O)[O-])cc3)c2C#N)cc1`: 60.1% (inactive); for `COc1cc2ncnc(Nc3ccc4c(cnn4C(=O)Nc4ccccc4)c3)c2cc1OC`: 95.8% (inactive).
Still for that read-out and setting: in the case of `CCCCCSc1ccc2nc(NC(=O)OCC)sc2c1` it was 26% (inactive); in that of `COc1ccc(C2=C/C(=C\c3ccc(Cl)cc3)C(=O)NN2C(=S)NN)cc1`, 94.9% (inactive).

Another test relates to HCC-2998 colon. Described as above. To be noted: 10 µM unless noted.
In the case of `CSc1nc(N)n2nccc2n1`, the growth was 100% (inactive).
For the compound `Cc1nnc(-c2cc3c(ccc4ccccc43)oc2=O)c2cn(-c3ccc(Cl)cc3)nc12`, the growth is 97.3% (inactive).
Still for that read-out and setting: in the case of `COc1ccc(CNCCCN2C(=O)c3ccc4c5c(ccc(c35)C2=O)C(=O)N(CCCNCc2ccc(OC)c(OC)c2OC)C4=O)c(OC)c1OC` it was -92.8% (active); in that of `CCCCCCCCCCCCOC(=N)N(C)C`, 101% (inactive).
For `COCC(=O)NNc1[nH]c(-c2ccc(OC)cc2)cc1C#N`, the growth was 133% (inactive).
In the case of `c1cc(C2CCCCC2)ccc1OCCCCCCN1CCNCC1`, the growth was 12.9% (inactive).
On the same count and under the same terms, in the case of `O=C(CCCC(=O)Nc1ccc(Cn2nnc3cc(Cl)c(Cl)cc32)cc1)Nc1ccc(CN2N=NC3C=C(Cl)C(Cl)=CC32)cc1` (stereo not drawn) it was 90.2% (inactive).
On the same count and under the same terms, the same measure for `COc1cc(N)c2nccc(C)c2c1OC`: 149% (inactive); for `COc1ccc(Cn2cc3c(c2)-c2oncc2CC3)cc1OC`: -37.5% (active); for `Brc1c(-c2ccncc2)nc2n1CCS2`: 116% (inactive).
As for `CCc1c(C)c2ccc(OCC(=O)N=Nc3c(O)[nH]c4ccccc34)c(C)c2oc1=O`, the growth was -2.02% (active).
`Nc1ccc(N=Nc2ccccc2)c2cc(S(=O)(=O)O)ccc12`: the growth is 103% (inactive).
For `CC(C)CSc1nc(-c2ccc(F)cc2)c(C#N)c(N2CCCCC2)n1`, the growth is 104% (inactive).
On the same count and under the same terms, the same measure for `Cc1ccc2c(O)c(O)cc(NC(C)CCCN)c2n1` (stereo not drawn): 60.4% (inactive).
For `CCn1cnc(C[C@H](NC(=O)[C@@H](NC(=O)Nc2cc(C(F)(F)F)cc(C(F)(F)F)c2)C(C)(C)C)C(=O)OC)c1`, the growth is -89.3% [100 µM] (active).
On to `CC(C)OCC1CO1` (stereo not drawn), for which the growth was 120% (inactive).
Still for that read-out and setting: the same measure for `COc1ccc(-c2nnc(SCC(=O)Nc3ccc(C(=O)/C=C/c4cc(OC)c(OC)c(OC)c4)cc3)n2-c2ccccc2)cc1OC`: 8.22% [100 µM] (active).
On the same count and under the same terms, in the case of `[N-]=[N+]=Nc1ncc(-c2ccc(C(F)(F)F)cc2)c(NC2CCCCCC2)n1` it was 39.7% [100 µM] (inactive); in that of `CC(C)(C)c1cc(C[P+](c2ccc(Cl)cc2)(c2ccc(Cl)cc2)c2ccc(Cl)cc2)cc(C(C)(C)C)c1O`, 107% (inactive); in that of `O=C(OCC1CC2(Cl)C(Cl)=C(Cl)C1(Cl)C2(Cl)Cl)C1C(C(=O)OCC2CC3(Cl)C(Cl)=C(Cl)C2(Cl)C3(Cl)Cl)C2(Cl)C(Cl)=C(Cl)C1(Cl)C2(Cl)Cl` (stereo not drawn), 102% (inactive).
Regarding `O=S(=O)(Cc1cccc2c(CS(=O)(=O)c3ccc(Cl)cc3)cccc12)c1ccc(Cl)cc1`, the growth is 101% (inactive).
In the case of `O=C(/C=C1\C(=O)N(Cc2ccccc2)c2ccccc21)c1ccc(OCCN2CCCCC2)cc1`, the growth was 93.8% (inactive).
Take `CC(C)(C)C(=O)CCCCCCCC/C=C/CCCC(O)c1ccco1` (stereo not drawn): the growth is 88.6% (inactive).
Take `CC(=O)CCS(=O)c1ccccc1` (stereo not drawn): the growth is 91.7% (inactive).
Still for that read-out and setting: the same measure for `O=P(OCCCl)(OCCCl)C(O)c1ccccc1Cl` (stereo not drawn): 106% (inactive); for `CC1(C)C(O)NC(Cl)=C(C#N)C1(C#N)C#N` (stereo not drawn): 90.4% (inactive); for `COc1ccc(C(O)(c2ccccc2)C(C(=O)O)c2ccccc2)cc1` (stereo not drawn): 102% (inactive).
On to `O=C(O)CC1Cc2ccccc2C1C(=O)O` (stereo not drawn), for which the growth is 104% (inactive).
Same read-out and setting: in the case of `O=c1[nH]c(=S)[nH]c(O)c1/C=C1\C=Nc2ccccc21` it was 99.6% (inactive).
Consider `O=C1NCCN1/N=C/c1c(Cl)nc2n1CCS2`, for which the growth is 111% (inactive).
For the compound `CCCC(=O)Nc1ccccc1C(=O)O`, the growth is 97.9% (inactive).
On the same count and under the same terms, the same measure for `CC(C)OC(=O)Nn1cnc2ccccc21`: 105% (inactive); for `O=C(NC1CCN(Cc2ccccc2)CC1)c1cc(-c2cccnc2)nc2ccc(Cl)cc12`: 64.9% (inactive); for `O=S(=O)(O)c1ccc2c(c1)Sc1cc(S(=O)(=O)O)ccc1O2`: 102% (inactive).
Same read-out and setting: in the case of `CCCCCc1ccnc(CC(=O)c2ccc(OC)cc2)c1` it was 101% (inactive).
As for `COc1ccc(-c2nc(SCC(C)C)nc(Nc3ccc([N+](=O)[O-])cc3)c2C#N)cc1`, the growth was 107% (inactive).
Still for that read-out and setting: in the case of `COc1cc2ncnc(Nc3ccc4c(cnn4C(=O)Nc4ccccc4)c3)c2cc1OC` it was 87.4% (inactive).
With `CCCCCSc1ccc2nc(NC(=O)OCC)sc2c1`, the growth is 55% (inactive).
Same read-out and setting: the same measure for `COc1ccc(C2=C/C(=C\c3ccc(Cl)cc3)C(=O)NN2C(=S)NN)cc1`: 109% (inactive).
